“And” between values parts separate entries of the source, which are not always exact repeats. Equal entries are not always repeated. Screen size: about 5,500 compounds; about 2,000 (36%) were called active. Inconclusive results (about 18%) are left out. No stated cut-off is given here; in the data, active means normalized growth mostly below about 0.91 (no sharp cut-off); inconclusive means no clear call, values can overlap the other calls; inactive means mostly above about 0.92. The list shows a part of the results.
Assay: chemical genetic growth profiling, strain panel (AID 1159580);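 further: tested at 20 µM; growth read once vehicle control cultures reached saturation at 30 °C; 1 = growth at the plate median or of vehicle wells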
Settings: growth OD

Measured: normalized growth

N[C@@H]1CONC1=O
inactive: S. cerevisiae deletion strains, locus YAL021C, strain ccr4, stronger effect = lower value 0.982 | S. cerevisiae deletion strains, locus YAL026C, strain drs2, stronger effect = lower value 0.977 | S. cerevisiae deletion strains, locus YAL030W, strain snc1, stronger effect = lower value 0.973 | S. cerevisiae deletion strains, locus YBL061C, strain skt5, stronger effect = lower value 0.963 | S. cerevisiae deletion strains, locus YBR009C, strain hhf1, stronger effect = lower value 1.02 | S. cerevisiae deletion strains, locus YBR021W, strain FUR4, stronger effect = lower value 1.01 | S. cerevisiae deletion strains, locus YBR023C, strain chs3, stronger effect = lower value 0.975 | S. cerevisiae deletion strains, locus YBR171W, strain sec66, stronger effect = lower value 0.974 | S. cerevisiae deletion strains, locus YBR229C, strain ROT2, stronger effect = lower value 1.01 | S. cerevisiae deletion strains, locus YBR231C, strain swc5, stronger effect = lower value 1.01 | S. cerevisiae deletion strains, locus YBR279W, strain paf1, stronger effect = lower value 0.964 | S. cerevisiae deletion strains, locus YCL011C, strain gbp2, stronger effect = lower value 0.969 | S. cerevisiae deletion strains, locus YCL016C, strain dcc1, stronger effect = lower value 0.953 | S. cerevisiae deletion strains, locus YCL029C, strain bik1, stronger effect = lower value 1.01 | S. cerevisiae deletion strains, locus YCL069W, strain vba3, stronger effect = lower value 0.98 | S. cerevisiae deletion strains, locus YCR088W, strain abp1, stronger effect = lower value 0.981 | S. cerevisiae deletion strains, locus YDL005C, strain med2, stronger effect = lower value 0.958 | S. cerevisiae deletion strains, locus YDL035C, strain GPR1, stronger effect = lower value 1.03 | S. cerevisiae deletion strains, locus YDL040C, strain nat1, stronger effect = lower value 0.971 | S. cerevisiae deletion strains, locus YDL074C, strain BRE1, stronger effect = lower value 1.02 | S. cerevisiae deletion strains, locus YDL101C, strain DUN1, stronger effect = lower value 1.02 | S. cerevisiae deletion strains, locus YDL185W, strain tfp1, stronger effect = lower value 1.02 | S. cerevisiae deletion strains, locus YDL192W, strain arf1, stronger effect = lower value 1.01 | S. cerevisiae deletion strains, locus YDR001C, strain nth1, stronger effect = lower value 0.986 | S. cerevisiae deletion strains, locus YDR069C, strain doa4, stronger effect = lower value 1.01 | S. cerevisiae deletion strains, locus YDR101C, strain arx1, stronger effect = lower value 1 | S. cerevisiae deletion strains, locus YDR137W, strain rgp1, stronger effect = lower value 1.01 | S. cerevisiae deletion strains, locus YDR159W, strain sac3, stronger effect = lower value 0.995 | S. cerevisiae deletion strains, locus YDR162C, strain NBP2, stronger effect = lower value 1.03 | S. cerevisiae deletion strains, locus YDR195W, strain ref2 0.983 | S. cerevisiae deletion strains, locus YDR297W, strain sur2, stronger effect = lower value 0.993 | S. cerevisiae deletion strains, locus YDR318W, strain mcm21, stronger effect = lower value 1.02 | S. cerevisiae deletion strains, locus YDR334W, strain swr1, stronger effect = lower value 0.97 | S. cerevisiae deletion strains, locus YDR335W, strain msn5, stronger effect = lower value 0.991 | S. cerevisiae deletion strains, locus YDR388W, stronger effect = lower value 1.01 | S. cerevisiae deletion strains, locus YDR392W, strain spt3, stronger effect = lower value 0.934 | S. cerevisiae deletion strains, locus YDR502C, strain sam2, stronger effect = lower value 1.02 | S. cerevisiae deletion strains, locus YEL003W, strain gim4, stronger effect = lower value 0.992 | S. cerevisiae deletion strains, locus YEL037C, strain rad23, stronger effect = lower value 0.982 | S. cerevisiae deletion strains, locus YEL061C, strain CIN8 (second series), stronger effect = lower value 1 | S. cerevisiae deletion strains, locus YEL061C, strain CIN8, stronger effect = lower value 1.01 | S. cerevisiae deletion strains, locus YER015W, strain faa2, stronger effect = lower value 0.99 | S. cerevisiae deletion strains, locus YER016W, strain bim1, stronger effect = lower value 0.946 | S. cerevisiae deletion strains, locus YER110C, stronger effect = lower value 1.02 | S. cerevisiae deletion strains, locus YER111C, strain swi4, stronger effect = lower value 0.992 | S. cerevisiae deletion strains, locus YER155C, strain BEM2 (second series), stronger effect = lower value 1.03 | S. cerevisiae deletion strains, locus YER155C, strain BEM2, stronger effect = lower value 0.999 | S. cerevisiae deletion strains, locus YER167W, strain BCK2, stronger effect = lower value 1.01 | S. cerevisiae deletion strains, locus YFR010W, strain ubp6, stronger effect = lower value 0.997 | S. cerevisiae deletion strains, locus YGL078C, strain dbp3, stronger effect = lower value 1.01 | S. cerevisiae deletion strains, locus YGL086W, strain mad1, stronger effect = lower value 1.01 | S. cerevisiae deletion strains, locus YGL167C, strain pmr1, stronger effect = lower value 0.987 | S. cerevisiae deletion strains, locus YGL173C, strain kem1, stronger effect = lower value 0.984 | S. cerevisiae deletion strains, locus YGL227W, strain vid30, stronger effect = lower value 0.961 | S. cerevisiae deletion strains, locus YGL240W, strain doc1, stronger effect = lower value 1.01 | S. cerevisiae deletion strains, locus YGL248W, strain PDE1, stronger effect = lower value 1.01 | S. cerevisiae deletion strains, locus YGL253W, strain hxk2, stronger effect = lower value 0.969 | S. cerevisiae deletion strains, locus YGR135W, strain pre9, stronger effect = lower value 1.02 | S. cerevisiae deletion strains, locus YGR252W, strain gcn5, stronger effect = lower value 1.02 | S. cerevisiae deletion strains, locus YHR013C, strain ard1, stronger effect = lower value 0.964 | S. cerevisiae deletion strains, locus YHR027C, strain rpn1, stronger effect = lower value 1 | S. cerevisiae deletion strains, locus YHR030C, strain SLT2, stronger effect = lower value 1.01 and 1.03 | S. cerevisiae deletion strains, locus YHR079C, strain IRE1 (second series), stronger effect = lower value 1.01 | S. cerevisiae deletion strains, locus YHR079C, strain IRE1, stronger effect = lower value 1.03 | S. cerevisiae deletion strains, locus YHR094C, strain hxt1, stronger effect = lower value 1.01 | S. cerevisiae deletion strains, locus YHR129C, strain ARP1, stronger effect = lower value 1.01 | S. cerevisiae deletion strains, locus YHR142W, strain chs7, stronger effect = lower value 0.981 | S. cerevisiae deletion strains, locus YHR200W, strain rpn10, stronger effect = lower value 1.01 | S. cerevisiae deletion strains, locus YIL066C, strain RNR3, stronger effect = lower value 1.03 | S. cerevisiae deletion strains, locus YIL073C, strain SPO22, stronger effect = lower value 1.02 | S. cerevisiae deletion strains, locus YIL125W, strain kgd1, stronger effect = lower value 1.02 | S. cerevisiae deletion strains, locus YIR030C, strain dcg1, stronger effect = lower value 1.04 | S. cerevisiae deletion strains, locus YJL092W, strain hpr5, stronger effect = lower value 0.992 | S. cerevisiae deletion strains, locus YJL095W, strain BCK1 (second series), stronger effect = lower value 0.975 | S. cerevisiae deletion strains, locus YJL095W, strain BCK1, stronger effect = lower value 1.02 and 1.03 | S. cerevisiae deletion strains, locus YJL115W, strain asf1, stronger effect = lower value 0.968 | S. cerevisiae deletion strains, locus YJL129C, strain trk1, stronger effect = lower value 0.977 | S. cerevisiae deletion strains, locus YJL134W, strain LCB3, stronger effect = lower value 1.01 | S. cerevisiae deletion strains, locus YJL154C, strain vps35, stronger effect = lower value 0.985 | S. cerevisiae deletion strains, locus YJL164C, strain tpk1, stronger effect = lower value 1 | S. cerevisiae deletion strains, locus YJL166W, strain qcr8, stronger effect = lower value 0.998 | S. cerevisiae deletion strains, locus YJL168C, strain set2, stronger effect = lower value 1.01 | S. cerevisiae deletion strains, locus YJL187C, strain SWE1 (second series), stronger effect = lower value 1.05 | S. cerevisiae deletion strains, locus YJR043C, strain POL32, stronger effect = lower value 1 | S. cerevisiae deletion strains, locus YJR066W, strain TOR1, stronger effect = lower value 0.979 | S. cerevisiae deletion strains, locus YJR075W, strain HOC1, stronger effect = lower value 1.02 | S. cerevisiae deletion strains, locus YKL009W, strain mrt4, stronger effect = lower value 1.03 | S. cerevisiae deletion strains, locus YKL068W, stronger effect = lower value 1.01 | S. cerevisiae deletion strains, locus YKL085W, strain MDH1 (second series), stronger effect = lower value 1.05 | S. cerevisiae deletion strains, locus YKL085W, strain MDH1, stronger effect = lower value 1.05 | S. cerevisiae deletion strains, locus YKL160W, strain elf1, stronger effect = lower value 0.935 | S. cerevisiae deletion strains, locus YKR001C, strain vps1, stronger effect = lower value 1.02 | S. cerevisiae deletion strains, locus YKR026C, strain gcn3, stronger effect = lower value 0.986 | S. cerevisiae deletion strains, locus YKR091W, strain srl3, stronger effect = lower value 0.983 | S. cerevisiae deletion strains, locus YLL001W, strain dnm1, stronger effect = lower value 1.01 | S. cerevisiae deletion strains, locus YLL026W, stronger effect = lower value 0.983 | S. cerevisiae deletion strains, locus YLL041C, strain sdh2, stronger effect = lower value 0.975 | S. cerevisiae deletion strains, locus YLR027C, strain aat2, stronger effect = lower value 0.997 | S. cerevisiae deletion strains, locus YLR039C, strain RIC1, stronger effect = lower value 0.975 | S. cerevisiae deletion strains, locus YLR058C, strain SHM2, stronger effect = lower value 1.02 | S. cerevisiae deletion strains, locus YLR102C, strain apc9, stronger effect = lower value 1.01 | S. cerevisiae deletion strains, locus YLR113W, strain HOG1, stronger effect = lower value 1.03 | S. cerevisiae deletion strains, locus YLR221C, strain rsa3, stronger effect = lower value 1.03 | S. cerevisiae deletion strains, locus YLR258W, strain gsy2, stronger effect = lower value 0.97 | S. cerevisiae deletion strains, locus YLR262C, strain YPT6 (second series), stronger effect = lower value 1 | S. cerevisiae deletion strains, locus YLR262C, strain YPT6, stronger effect = lower value 1.01 | S. cerevisiae deletion strains, locus YLR268W, strain sec22, stronger effect = lower value 1.02 | S. cerevisiae deletion strains, locus YLR320W, strain mms22, stronger effect = lower value 0.997 | S. cerevisiae deletion strains, locus YLR330W, strain CHS5, stronger effect = lower value 1.01 | S. cerevisiae deletion strains, locus YLR342W, strain FKS1 (second series), stronger effect = lower value 1.02 | S. cerevisiae deletion strains, locus YLR342W, strain FKS1, stronger effect = lower value 0.99 | S. cerevisiae deletion strains, locus YLR357W, strain rsc2, stronger effect = lower value 0.948 | S. cerevisiae deletion strains, locus YLR370C, strain arc18, stronger effect = lower value 0.968 | S. cerevisiae deletion strains, locus YLR371W, strain rom2, stronger effect = lower value 0.998 | S. cerevisiae deletion strains, locus YLR384C, strain iki3, stronger effect = lower value 0.991 | S. cerevisiae deletion strains, locus YLR418C, strain cdc73, stronger effect = lower value 1.06 | S. cerevisiae deletion strains, locus YML016C, strain PPZ1, stronger effect = lower value 1.01 | S. cerevisiae deletion strains, locus YML032C, strain rad52, stronger effect = lower value 1.01 | S. cerevisiae deletion strains, locus YML120C, strain ndi1, stronger effect = lower value 0.994 | S. cerevisiae deletion strains, locus YML124C, strain tub3, stronger effect = lower value 1.02 | S. cerevisiae deletion strains, locus YMR058W, strain fet3, stronger effect = lower value 1.03 | S. cerevisiae deletion strains, locus YMR078C, strain ctf18, stronger effect = lower value 1.02 | S. cerevisiae deletion strains, locus YMR125W, strain sto1, stronger effect = lower value 0.968 | S. cerevisiae deletion strains, locus YMR129W, stronger effect = lower value 0.969 | S. cerevisiae deletion strains, locus YMR205C, strain PFK2, stronger effect = lower value 0.994 | S. cerevisiae deletion strains, locus YMR223W, strain ubp8, stronger effect = lower value 1.03 | S. cerevisiae deletion strains, locus YMR231W, strain pep5, stronger effect = lower value 0.98 | S. cerevisiae deletion strains, locus YMR307W, strain GAS1, stronger effect = lower value 0.923 | S. cerevisiae deletion strains, locus YNL067W, strain RPL9B, stronger effect = lower value 1.02 | S. cerevisiae deletion strains, locus YNL071W, strain lat1, stronger effect = lower value 0.996 | S. cerevisiae deletion strains, locus YNL183C, strain NPR1, stronger effect = lower value 0.973 | S. cerevisiae deletion strains, locus YNL209W, strain ssb2, stronger effect = lower value 0.989 | S. cerevisiae deletion strains, locus YNL233W, strain BNI4, stronger effect = lower value 1.02 | S. cerevisiae deletion strains, locus YNL248C, strain rpa49, stronger effect = lower value 0.94 | S. cerevisiae deletion strains, locus YNL250W, strain rad50, stronger effect = lower value 1.01 | S. cerevisiae deletion strains, locus YNL271C, strain bni1, stronger effect = lower value 1.02 | S. cerevisiae deletion strains, locus YNL298W, strain CLA4, stronger effect = lower value 1.01 | S. cerevisiae deletion strains, locus YNL307C, strain MCK1, stronger effect = lower value 1.02 | S. cerevisiae deletion strains, locus YNL322C, strain KRE1 (second series), stronger effect = lower value 0.947 | S. cerevisiae deletion strains, locus YNR049C, strain mso1, stronger effect = lower value 0.982 | S. cerevisiae deletion strains, locus YNR052C, strain pop2, stronger effect = lower value 1.02 | S. cerevisiae deletion strains, locus YOL012C, strain htz1 0.629 | S. cerevisiae deletion strains, locus YOL147C, strain pex11, stronger effect = lower value 1.01 | S. cerevisiae deletion strains, locus YOR001W, strain rrp6, stronger effect = lower value 1.02 | S. cerevisiae deletion strains, locus YOR061W, strain CKA2, stronger effect = lower value 1.02 | S. cerevisiae deletion strains, locus YOR069W, strain VPS5, stronger effect = lower value 1.02 | S. cerevisiae deletion strains, locus YOR070C, strain gyp1, stronger effect = lower value 0.984 | S. cerevisiae deletion strains, locus YOR080W, strain dia2, stronger effect = lower value 0.967 | S. cerevisiae deletion strains, locus YOR083W, strain WHI5, stronger effect = lower value 0.908 | S. cerevisiae deletion strains, locus YOR106W, strain vam3, stronger effect = lower value 0.937 | S. cerevisiae deletion strains, locus YOR136W, strain idh2, stronger effect = lower value 1.02 | S. cerevisiae deletion strains, locus YOR144C, strain elg1, stronger effect = lower value 1.02 | S. cerevisiae deletion strains, locus YOR184W, strain ser1, stronger effect = lower value 1.02 | S. cerevisiae deletion strains, locus YOR231W, strain MKK1, stronger effect = lower value 1.04 | S. cerevisiae deletion strains, locus YOR265W, strain rbl2, stronger effect = lower value 0.986 | S. cerevisiae deletion strains, locus YOR270C, strain vph1, stronger effect = lower value 1.05 | S. cerevisiae deletion strains, locus YOR290C, strain snf2, stronger effect = lower value 0.951 | S. cerevisiae deletion strains, locus YOR316C, strain cot1, stronger effect = lower value 1.02 | S. cerevisiae deletion strains, locus YPL051W, strain arl3, stronger effect = lower value 0.957 | S. cerevisiae deletion strains, locus YPL078C, strain atp4, stronger effect = lower value 0.963 | S. cerevisiae deletion strains, locus YPL106C, strain sse1, stronger effect = lower value 0.953 | S. cerevisiae deletion strains, locus YPL240C, strain hsp82, stronger effect = lower value 1 | S. cerevisiae deletion strains, locus YPL256C, strain CLN2, stronger effect = lower value 1.12 | S. cerevisiae deletion strains, locus YPR119W, strain clb2, stronger effect = lower value 1.02 | S. cerevisiae deletion strains, locus YPR141C, strain kar3, stronger effect = lower value 1.02 | S. cerevisiae deletion strains, locus YPR163C, strain tif3, stronger effect = lower value 1.02 | S. cerevisiae deletion strains, locus YPR167C, strain met16, stronger effect = lower value 1.02 | S. cerevisiae deletion strains, strain wtn01, stronger effect = lower value 1.02 | S. cerevisiae strains, strain wild type, stronger effect = lower value 1.01
